Laboratory results as given in paper PMC12136788.
Where a chain is given by its changes, count along the chain named. Over roughly 24,000 sequences, “enrichment r” has its median near 0.99; the highest 2% begin near 3.7. The list comes from a sample in which the highest values are over-represented; it also holds similar and randomly drawn sequences.

T1: UNK ZnF1-3 (human, UniProt Q9C0B0 31-174)
T1 sequence: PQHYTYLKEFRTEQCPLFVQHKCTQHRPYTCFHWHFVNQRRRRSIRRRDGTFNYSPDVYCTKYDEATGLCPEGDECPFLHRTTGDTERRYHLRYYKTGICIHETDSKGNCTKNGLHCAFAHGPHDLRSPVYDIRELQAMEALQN

B1: 19988787_19988907_277_5pUTR_ENSG00000144566_ENST00000273047|human|control|control (ssRNA)
RNA: GGGAGUUCUACAGUCCGACGAUCCGGCGUCGCCUGCUCUUAGCGCCGCUCCCCUCACACUGGACUGUGCGGGGCUCGUGCCGUGGUGCCGCCCCUGUCGGGCUCCGUCUCCGCCUCUCGCCGCUCCCCCUUCCUCUUUCCUUUCAACAGAGGAUUGAGCAUCA
B2: 178098831_178098951_708_CDS_ENSG00000116044_ENST00000397062|human|control|control (ssRNA)
RNA: GGGAGUUCUACAGUCCGACGAUCGAAAAAGGCUUUCUCUUGCUCCUUUUGGAGUUGUUCUUGUCUUUCCUUUUCAAGUUUUUUCUGUUUUUCCAGCUCAUACUCUUUCCGUCGCUGACUGAAGUCAAAUACUUCUCGACUUACCAACAGAGGAUUGAGCAUCA
B3: chr10:1038518:1038519:+_ENSG00000107937_ENST00000545048|hu_hu|hu_hu_hu_mus_False|68_68 (ssRNA)
RNA: GGGAGUUCUACAGUCCGACGAUCCAGUCUGUCAUGGUAAUUCUGUUGAGUAAAUUUGACUUUUCUCAUGUAAAAAUGUCGAAUCCGAUGAAUUUGAUAAUGUUUAUGAAUAACCGUUGGAGUCUUUCGUUGAGUCUUGGAUAACAACAGAGGAUUGAGCAUCA
B4: chr8:30550554:30550555:-_ENSG00000104687_ENST00000414019|hu_mus|FALSE|FALSE (ssRNA)
RNA: GGGAGUUCUACAGUCCGACGAUCGCCGGCAUUCUCCAGUUCCUCGGUGCAGUUGGAACUGAUGAGUGAAUCAAAAUUUCUCAGUACCUUAUCAUGCCUGAUCAUAAGAGAUGUCUUGGAGCCCAGGGCAGAGAGGAUGCCCGCCAACAGAGGAUUGAGCAUCA
B5: chr6:106728040:106728041:+_ENSMUSG00000013736_ENSMUST00000057578|mus_mus|FALSE|FALSE (ssRNA)
RNA: GGGAGUUCUACAGUCCGACGAUCAGGAGCCACACCAAGAUCAUAGAUCAGGUGGAUCAAAUGGUUUACAUGGUCACCAGUAAGAAUUUUCUUCAGUUCUACCCAAAUCCUCUCUCCUGAUAUUCCAGCCAAACCUUUGGCAUUCAACAGAGGAUUGAGCAUCA
B6: chr22:19452774:19452775:-_ENSG00000070010_ENST00000399523|hu_hu|hu_hu_hu_mus_False|88_108 (ssRNA)
RNA: GGGAGUUCUACAGUCCGACGAUCCUUUUCAUUAUAGUUGAUAGCAAUCACAUCCCCAGUCGUCAGACAGGCGAAGUUUCUCAAUGCAUUUUCUAAUACCGCUUUAGGGUUGGUAAUAUCCAGGAAGUCUGGGCUCUGAGGCUGCAACAGAGGAUUGAGCAUCA
B7: chr7:148083511:148083512:+_ENSMUSG00000025487_ENSMUST00000026560|mus_mus|motif|central (ssRNA)
RNA: GGGAGUUCUACAGUCCGACGAUCCAAAUCCAGCACUCGCGGCUGCACCCACGUCAUGUGAACCCGCUUGUCCACCUCGUCGGUGCUGCCUCUCACCAGCCCCACCGAGAGUGCCUUCAUCACCAGCAACUCCACCUUGUUGACCAACAGAGGAUUGAGCAUCA
B8: chr16:46836887:46836888:-_ENSG00000155330_ENST00000285697|hu_mus|motif|central (ssRNA)
RNA: GGGAGUUCUACAGUCCGACGAUCACCAACAGAGUUUGAAGACAAAUAUCAGAGAAUAAGUCUUUGAUUGAUAAUUUUUCGGUUUAUUUCUGCCAAGGCAACUGAAAACACGAAAGCCUUCUCAUCAGAGAGGUUAGCAUAGAUCAACAGAGGAUUGAGCAUCA
B9: chr12:48362563:48362564:+_ENSG00000134291_ENST00000256686|hu_hu|hu_hu_hu_mus_False|68_108 (ssRNA)
RNA: GGGAGUUCUACAGUCCGACGAUCUCCGAAGGGUGAAUCGAUAGACCCUUGCGGGGGAAACUGUAAUAAUUCUAACUGGGGAAGGAAAAGAAACGCCAAAAACUUUCCAAAAAGCGGGGGUGGGGUGAGGCGGGAGGGGGAGGUCAACAGAGGAUUGAGCAUCA
B10: chr9:127911758:127911759:-_ENSG00000119414_ENST00000373547|hu_mus|FALSE|FALSE (ssRNA)
RNA: GGGAGUUCUACAGUCCGACGAUCUCUCAAACGAGUCCAAGGUGGGGUAGGAGGAGUGACAAAACUGAUAGAAAAACACUGCUAUUGACACCAUAACAAACAAUAAAUUUAGAUAAUUUAAAAUUAAAAAAAAAGGCAAGAGGCCAACAGAGGAUUGAGCAUCA
B11: chr12:48362563:48362564:+_ENSG00000134291_ENST00000256686|hu_hu|hu_hu_hu_mus_False|68_68 (ssRNA)
RNA: B9 RNA with A28U, A29C, G30A, G31A, U33C, G34C, A35C, A36U
B12: chr9:127911758:127911759:-_ENSG00000119414_ENST00000373547|hu_mus|motif|central (ssRNA)
RNA: B10 RNA with U82G, A83G
B13: 118497214_118499730_2480_CDS_ENSG00000065183_ENST00000349139|human|control|control (ssRNA)
RNA: GGGAGUUCUACAGUCCGACGAUCAUAAGAGAAAGGCAGCACAAGUAGAGAUUCUUCCAGCUCACUCGACUUGAUCCCUUUAAAAAUCUCUAAUACAUAAGCUGAAGGUGAGAUACUGCCAUAAGCCAUUAGGAUGGGGUUGCUCAACAGAGGAUUGAGCAUCA
B14: chr12:48362563:48362564:+_ENSG00000134291_ENST00000256686|hu_hu|hu_hu_hu_mus_False|1_68 (ssRNA)
RNA: GGGAGUUCUACAGUCCGACGAUCUCCGUCAAGCCCUUCGAUAGACCCUUGCGGGGGAAACUGUAAUAAUUCUAACUGGGGAAGGAAAAGAAACGCCAAAAACUUUCCAAAAAGCGGGGGUGGGGUGAGGCGGGAGGUUGGGAACAACAGAGGAUUGAGCAUCA

biological target: T1, UNK ZnF1-3; test: nsRBNS (natural sequence RNA bind-n-seq); RBNS binding buffer (assumed for nsRBNS): 25 mM Tris pH 7.5, 150 mM KCl, 3 mM MgCl2, 0.01% Triton X-100, 500 ug/ml BSA, 20 U/ml SUPERase-In, 4 C; UNK is unkempt and MSI1 is Musashi-1; names of the RNAs are library labels; protein concentration not given here; high values mean tight binding

Question: B1 was tested. Which binding signal did it give?
Answer: 0.72 enrichment R

Question: B2 was tested. Which binding signal did it give?
Answer: 0.134 enrichment R

Question: Which binding signal does the source give for B3 here?
Answer: 0.535 enrichment R

Question: With B4 as the binder, how does the binding signal read?
Answer: 1.28 enrichment R

Question: How did the binding signal turn out when B5 was run?
Answer: 0.982 enrichment R

Question: With B6 as the binder, how does the binding signal read?
Answer: 0.864 enrichment R

Question: B7 was tested. Which binding signal did it give?
Answer: 0.75 enrichment R

Question: Which binding signal does the source give for B8 here?
Answer: 0.868 enrichment R

Question: B9 was tested. Which binding signal did it give?
Answer: 3.2 enrichment R

Question: With B10 as the binder, how does the binding signal read?
Answer: 10.5 enrichment R

Question: For B11, which binding signal is on record?
Answer: 4.07 enrichment R

Question: Which binding signal does the source give for B12 here?
Answer: 14 enrichment R

Question: How did the binding signal turn out when B13 was run?
Answer: 1.8 enrichment R

Question: Which binding signal does the source give for B14 here?
Answer: 3.33 enrichment R
